Test results: PubChem BioAssay (Tox21)
Values joined by “and” are separate entries in the source; they are usually repeats but may differ in a detail not shown here. Identical values can stand only once. Inconclusive results are not listed. Active and inactive are the calls of the source. Unless noted, calls follow the shape of the dose curve; as a rule, active = well fitted curve in the direction sought with a large enough effect in the repeat runs; inconclusive = weak or mixed curves; inactive = no such curve, though single readings can be large; an effect the other way counts as inactive or inconclusive.

How the values were obtained:
[1] = qHTS assay to identify small molecule antagonists of the estrogen related receptor (ERR) signaling pathway from Tox21 library - cell viability counter screen (AID 1224834); also: nearly all actives have a fitted effect of over 30% in size
Procedure, shortened: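 Multiplexed viability counter screen in ERR cells: 17.5 h compound exposure at 37 C, CellTiter-Fluor added, 30 min at 37 C/5% CO2, fluorescence read.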

[2] = biological target: Luciferin 4-monooxygenase (Photinus pyralis) (UniProt P08659); assay: qHTS assay to identify small molecule inhibitors of firefly luciferase (AID 1224835); also: nearly all actives have a fitted effect of over 25% in size
Luciferin 4-monooxygenase (Photinus pyralis), sequence (P08659 whole entry, looked up): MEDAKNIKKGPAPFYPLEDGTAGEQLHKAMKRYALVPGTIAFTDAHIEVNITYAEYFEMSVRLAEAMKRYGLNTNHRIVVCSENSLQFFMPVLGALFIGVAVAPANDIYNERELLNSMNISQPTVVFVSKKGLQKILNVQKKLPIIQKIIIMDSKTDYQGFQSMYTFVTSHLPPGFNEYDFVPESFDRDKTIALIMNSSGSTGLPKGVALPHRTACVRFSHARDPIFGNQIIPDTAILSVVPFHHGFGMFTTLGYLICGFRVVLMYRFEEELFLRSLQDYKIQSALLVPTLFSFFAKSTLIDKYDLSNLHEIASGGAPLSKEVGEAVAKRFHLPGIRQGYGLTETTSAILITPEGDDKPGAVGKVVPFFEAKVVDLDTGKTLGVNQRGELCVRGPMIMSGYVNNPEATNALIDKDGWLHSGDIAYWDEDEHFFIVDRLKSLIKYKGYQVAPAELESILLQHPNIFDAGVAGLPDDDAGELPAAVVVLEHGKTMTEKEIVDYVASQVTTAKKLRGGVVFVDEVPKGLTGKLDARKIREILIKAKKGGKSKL
Procedure, shortened: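 Biochemical qHTS: compounds run as interplate titrations against purified firefly enzyme, with D-luciferin and ATP each at its KM concentration. Light output recorded by CCD imaging.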

[3] = qHTS assay to identify small molecule agonists of the constitutive androstane receptor (CAR) signaling pathway - cell viability counter screen (AID 1224836); also: nearly all actives have a fitted effect of over 45% in size
Procedure, shortened: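 Cells were seeded and incubated 4 hrs. Compounds were added across 15 concentrations together with PK11195 at 0.75 uM final. Plates were incubated 23 hrs at 37 C. CellTiter-Fluor was added and fluorescence measured.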

[4] = qHTS assay to identify small molecule antagonists of the constitutive androstane receptor (CAR) signaling pathway - cell viability counter screen (AID 1224837); also: nearly all actives have a fitted effect of over 45% in size
Procedure, shortened: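 Read-out: CellTiter-Fluor fluorescence after 23 hr at 37 C/5% CO2. Cells: HepG2 double-stable for hCAR and CYP2B6-2.2kb. Compounds tested at 15 concentrations in the presence of CITCO, final concentration 50 nM.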

[5] = biological target: Nuclear receptor subfamily 1 group I member 3 (Homo sapiens) (UniProt Q14994); assay: qHTS assay to identify small molecule antagonists of the constitutive androstane receptor (CAR) signaling pathway (AID 1224838);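 also: HepG2 cells stably expressing hCAR with CYP2B6 luciferase reporter stimulated by CITCO; nearly all actives have a fitted effect of over 40% in size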
Nuclear receptor subfamily 1 group I member 3 (Homo sapiens), sequence (Q14994 whole entry, looked up): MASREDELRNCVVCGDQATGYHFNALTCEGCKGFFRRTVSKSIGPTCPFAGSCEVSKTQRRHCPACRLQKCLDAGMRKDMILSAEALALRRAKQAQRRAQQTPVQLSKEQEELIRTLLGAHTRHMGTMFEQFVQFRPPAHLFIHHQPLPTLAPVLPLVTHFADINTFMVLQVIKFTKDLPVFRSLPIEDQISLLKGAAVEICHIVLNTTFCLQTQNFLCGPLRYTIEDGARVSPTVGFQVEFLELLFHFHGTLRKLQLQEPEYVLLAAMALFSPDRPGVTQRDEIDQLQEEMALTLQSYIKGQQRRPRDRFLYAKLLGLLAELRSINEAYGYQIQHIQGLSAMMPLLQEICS
Procedure, shortened: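 Read-out: ONE-Glo luciferase luminescence after 30 min at room temperature. HepG2-CYP2B6-hCAR double-stable cells, compounds in 15-point titration plus 50 nM CITCO final, 24 h at 37 C/5% CO2.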

[6] = biological target: Nuclear receptor subfamily 1 group I member 3 (Homo sapiens) (UniProt Q14994); assay: qHTS assay to identify small molecule agonists of the constitutive androstane receptor (CAR) signaling pathway (AID 1224839);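 also: HepG2 cells stably carrying human CAR and a CYP2B6 luciferase reporter; nearly all actives have a fitted effect of over 15% in size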
Procedure, shortened: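 Cells were plated and incubated 4 hrs, then dosed with compounds at 15 concentrations. PK11195 was added to 0.75 uM final. After 24 hrs at 37 C, luciferase luminescence was measured.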

[7] = qHTS assay to identify small molecule antagonists of the estrogen related receptor signaling pathway with the pleiotropic PPARgamma coactivator (PGC) from Tox21 10K library - cell viability counter screen (AID 1224840; active = well fitted cell-killing curve with a large enough effect in the repeat runs, not every such curve was filed as active; also: nearly all actives have a fitted effect of over 40% in size)
Procedure, shortened: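 Fluorescence read-out of CellTiter-Fluor viability reagent, added after cells had been exposed to compound in DMSO for 17.5 h at 37 C; 30 min development at 37 C/5% CO2. Cells: PGC/ERR line, 2,000/well.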

[8] = biological target: Thyrotropin receptor (Homo sapiens) (UniProt P16473); assay: qHTS assay to identify small molecule agonists of the thyroid stimulating hormone receptor (TSHR) signaling pathway (AID 1224843; calls by dose curve; also: nearly all actives have a fitted effect of over 45% in size)
Thyrotropin receptor (Homo sapiens), sequence (P16473 whole entry, looked up): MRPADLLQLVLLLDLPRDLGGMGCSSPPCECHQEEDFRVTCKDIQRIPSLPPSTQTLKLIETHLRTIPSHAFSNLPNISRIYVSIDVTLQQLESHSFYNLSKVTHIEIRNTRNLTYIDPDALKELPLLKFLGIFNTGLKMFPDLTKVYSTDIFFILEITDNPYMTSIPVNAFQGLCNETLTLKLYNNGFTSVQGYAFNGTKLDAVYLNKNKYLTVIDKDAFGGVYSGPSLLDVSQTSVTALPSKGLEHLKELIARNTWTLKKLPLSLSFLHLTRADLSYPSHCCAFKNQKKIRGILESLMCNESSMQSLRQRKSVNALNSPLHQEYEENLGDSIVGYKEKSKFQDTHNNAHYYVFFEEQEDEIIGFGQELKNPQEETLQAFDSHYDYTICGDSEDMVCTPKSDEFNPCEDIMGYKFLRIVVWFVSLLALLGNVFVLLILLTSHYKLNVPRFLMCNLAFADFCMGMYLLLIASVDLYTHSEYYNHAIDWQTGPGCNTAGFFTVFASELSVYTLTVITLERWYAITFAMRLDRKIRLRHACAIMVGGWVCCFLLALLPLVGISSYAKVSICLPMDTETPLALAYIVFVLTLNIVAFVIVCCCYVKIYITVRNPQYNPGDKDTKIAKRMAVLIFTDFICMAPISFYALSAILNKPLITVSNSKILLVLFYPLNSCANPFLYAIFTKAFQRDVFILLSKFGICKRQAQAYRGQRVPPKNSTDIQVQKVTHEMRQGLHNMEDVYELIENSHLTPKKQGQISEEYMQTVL
Procedure, shortened: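 HEK293/TSHR, 800 cells/well; cpd 30 min RT; add cAMP-d2 + anti-cAMP-cryptate, 1 h RT; fluorescence read on plate reader. 15-pt titration, n=3.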

[9] = qHTS assay to identify small molecule agonists of the hypoxia (HIF-1) signaling pathway - cell viability counter screen (AID 1224844; calls by dose curve; also: nearly all actives have a fitted effect of over 50% in size)
Procedure, shortened: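 CellTiter-Glo luminescence read-out, 30 min RT, taken in the same wells as the beta-lactamase HRE reporter assay; HRE-bla ME-180 cells, 0.5% dialyzed FBS, 17 hr compound treatment at 37C, 5% CO2.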

[10] = qHTS assay to identify small molecule agonists of H2AX (AID 1224845; active = well fitted activation curve with a large enough effect in the signal ratio in the repeat runs, not every such curve was filed as active; the % refers to the signal ratio)
Procedure, shortened: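 Wild-type CHO-K1 cells, plated overnight, exposed 3hr at 37C to 15 concentrations (0.76% DMSO final). Lysed, then HTRF anti-pH2AX (S139) cryptate and anti-H2AX-d2 antibodies, 24 hr room temperature; 665/620 nm emission read.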

[11] = qHTS assay to identify small molecule agonists of the hypoxia (HIF-1) signaling pathway (AID 1224846; active = well fitted activation curve with a large enough effect in the signal ratio in the repeat runs, not every such curve was filed as active; the % refers to the signal ratio)
Procedure, shortened: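 Beta-lactamase FRET read-out (CCF4-AM substrate) from ME-180 cells carrying an HRE-driven bla reporter, after 17 hrs compound exposure at 37C/5% CO2. Cells were seeded at 2,000 per well in 0.5% dialyzed FBS medium and preincubated 5 hrs.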

[12] = qHTS assay to identify small molecule agonists of H2AX - cell viability counter screen (AID 1224847; calls by dose curve; also: top concentration of the series differs between compounds; nearly all actives have a fitted effect of over 30% in size)
Procedure, shortened: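 Cytotoxicity counter screen in wild-type CHO-K1 cells: a 3 hr compound treatment at 37C across 15 concentrations, followed by CellTiter-Glo luminescence to gauge viable cells.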

[13] = qHTS RealTime-Glo MT Cell Viability Assay in HepG2 cells - 24 hour (AID 1224867); also: nearly all actives have a fitted effect of over 50% in size
Procedure, shortened: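 HepG2 suspension premixed with RealTime-Glo reagents is plated at 600 cells per well and left 5 h at 37 C/5% CO2. Compounds in DMSO then go in, and bioluminescence reflecting viable cell number is recorded over 40 h.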

[14] = qHTS RealTime-Glo MT Cell Viability Assay in HEK293 cells - 32 hour (AID 1224868); also: top concentration of the series differs between compounds; nearly all actives have a fitted effect of over 50% in size
Procedure, shortened: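 Reads taken at 0, 8, 16, 24, 32 and 40 h from the same wells. HEK293 cells (600/well) carried RealTime-Glo reagents from seeding, with compound added after a 5 h settle at 37 C.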

[15] = A CellTox Green Cytotoxicity Assay to monitor cytotoxicity in HEK293 cells - 0 hour (AID 1224869); also: nearly all actives have a fitted effect of over 50% in size
Procedure, shortened: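 Read-out: fluorescence of a cell-impermeant cyanine dye staining DNA of dead cells, proportional to cytotoxicity. HEK293, 600 cells/well with reagent, compound (23 nL DMSO) added after 5 h; reads at 0, 8, 16, 24, 32, 40 h.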

[16] = qHTS RealTime-Glo MT Cell Viability Assay in HepG2 cells - 40 hour (AID 1224870); also: nearly all actives have a fitted effect of over 50% in size
Procedure, shortened: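 HepG2 cells (600/well) mixed with RealTime-Glo MT reagent, settled 5 h at 37 C/5% CO2 before compound addition. Nonlytic NanoLuc luminescence from viable-cell prosubstrate reduction read repeatedly during 40 h treatment at 37 C.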

[17] = qHTS assay to identify small molecule antagonists of the estrogen related receptor signaling pathway with the pleiotropic PPARgamma coactivator (PGC) from Tox21 10K library (AID 1224841; call rule not given here)
Procedure, shortened: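 Luminescence read-out (One-Glo luciferase reagent, 30 min at room temperature) from PGC/ERR cells exposed to DMSO-dissolved test compounds for 18 h at 37 C; cells, 2,000 per well, had been preincubated 6 h before compound transfer.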

[18] = qHTS assay to identify small molecule agonists of the estrogen related receptor signaling pathway with the pleiotropic PPARgamma coactivator (PGC) from Tox21 10K library (AID 1224842); also: nearly all actives have a fitted effect of over 15% in size
Procedure, shortened: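 PGC/ERR reporter cell line, 2,000 cells per well, incubated 6 h at 37 C before 23 nL compound in DMSO was added. After 18 h at 37 C, One-Glo luminescence read following 30 min at room temperature.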

[19] = qHTS assay to identify small molecule antagonists of the estrogen related receptor (ERR) signaling pathway from Tox21 library (AID 1224848); also: nearly all actives have a fitted effect of over 50% in size
Procedure, shortened: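 Compounds dissolved in DMSO are pin-transferred onto ERR reporter cells (2,000 per well) that have settled for 6 h at 37 C. Plates then incubate 18 h at 37 C before ONE-Glo luciferase reagent and a luminescence read 30 min later.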

[20] = qHTS assay to identify small molecule agonists of the estrogen related receptor (ERR) signaling pathway from Tox21 library (AID 1224849; calls by dose curve; also: nearly all actives have a fitted effect of over 15% in size); settings: ERR reporter cell line, ONE-Glo luciferase, 18 h; at 92.4 µM (top of the series)
Procedure, shortened: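 Luminescence readout (ONE-Glo, 30 min RT) after 18 h compound exposure at 37 C of NTP-supplied ERR reporter cells; cells were plated 6 h before compound addition by pin tool.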
% is scaled to controls: 0 for no effect and ±100 for the full control effect.

Brc1ccc(Oc2ccc(Br)cc2)cc1
inactive: Potency [1] | Potency [2] | Potency [3] | Potency [4] | Potency [5] | Potency [6] | Potency [7] | Potency [8] | Potency [9] | Potency [10] | outcome [11] | Potency [12] | Potency [13] | Potency [14] | Potency [15] | Potency [16]

OCC(CO)(CO)CO
inactive: Potency [1] | Potency [2] | Potency [3] | Potency [4] | Potency [5] | Potency [6] | Potency [7] | Potency [8] | Potency [9] | Potency [10] | outcome [11] | Potency [12] | Potency [13] | Potency [14] | Potency [15] | Potency [16]

OCC(O)CS (stereo unspecified)
inactive: Potency [1] | Potency [2] | Potency [3] | Potency [4] | Potency [5] | Potency [6] | Potency [7] | Potency [8] | Potency [9] | Potency [10] | outcome [11] | Potency [12] | Potency [13] | Potency [14] | Potency [15] | Potency [16]

C=CC(C)(C)C
inactive: Potency [1] | Potency [2] | Potency [3] | Potency [4] | Potency [5] | Potency [6] | Potency [7] | Potency [17] | Potency [18] | Potency [8] | Potency [9] | Potency [10] | outcome [11] | Potency [12] | Potency [19] | activity change, positive = activation [20] 1.24% and -3.33% | Potency [13] | Potency [14] | Potency [15] | Potency [16]

O=C1O[C@H]([C@H](O)CO)C(O)=C1O
inactive: Potency [1] | Potency [2] | Potency [3] | Potency [4] | Potency [5] | Potency [6] | Potency [7] | Potency [8] | Potency [9] | Potency [10] | outcome [11] | Potency [12] | Potency [13] | Potency [14] | Potency [15] | Potency [16]

Cc1cc(C)cc(O)c1
inactive: Potency [1] | Potency [2] | Potency [3] | Potency [4] | Potency [5] | Potency [6] | Potency [7] | Potency [17] | Potency [18] | Potency [8] | Potency [9] | Potency [10] | outcome [11] | Potency [12] | Potency [19] | activity change, positive = activation [20] 8.03% and 0.796% | Potency [13] | Potency [14] | Potency [15] | Potency [16]

COc1c(Cl)ccc(Cl)c1C(=O)O
inactive: Potency [1] | Potency [2] | Potency [3] | Potency [4] | Potency [5] | Potency [6] | Potency [7] | Potency [8] | Potency [9] | Potency [10] | outcome [11] | Potency [12] | Potency [13] | Potency [14] | Potency [15] | Potency [16]

CC(=O)c1nccs1
inactive: Potency [1] | Potency [2] | Potency [3] | Potency [4] | Potency [5] | Potency [6] | Potency [7] | Potency [8] | Potency [9] | Potency [10] | outcome [11] | Potency [12] | Potency [13] | Potency [14] | Potency [15] | Potency [16]
